Screening results as filed in PubChem BioAssay.
IL-1B inflam inh: blocks inflammasome-driven IL-1 beta release; THP-1 LPS/ATP IL-1B secretion, AlphaLISA, 16 h; active compounds read low; activity change, % at 57.5 µM; 4.7% of 360,000 active; AID 743279; in the data active = activity change below about -50%; inconclusive = mostly about -30% to -49%; note: % is set by controls: 0 for no effect and ±100 for the full control effect
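THP-1 cells pretreated 1 hr with compounds (up to 57.5 uM final), then stimulated with LPS (250 ng/mL final) plus ATP (1.25 mM final); secreted IL-1B measured by AlphaLISA after 16 hr, decreased signal indicating inhibition.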
ATXN2 expr inh: reduces ATXN2 reporter expression in HEK-293 cells. AID 1745845. HEK-293 ATXN2-luciferase reporter, luminescence, 24 h. 0.72% of 360,000 active. Potency, µM (series often up to 57 µM), without a hit: top-dose activity change, negative = inhibition, actives largely listed as inhibitors; note: potency is the fitted concentration of half-maximal effect; % is set by controls: 0 for no effect and ±100 for the full control effect; nearly all actives have a fitted effect of over 55% in size
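ATXN2-luciferase reporter cells (luciferase flanked by upstream and downstream ATXN2 gene portions) were treated 24 h at 37 °C with compounds at up to 57 uM. SteadyGlo luminescence gave expression; GF-AFC fluorescence gave viability.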
SW480 rereplic: inducers of DNA re-replication in SW480 colon cancer cells. Potency, µM (titrated, usually from 46.1 µM), inactives show top-dose re-replication activation, most hits filed as activators. SW480 DNA re-replication, Hoechst DNA content imaging, 48 h. 1.8% of 340,000 active; note: potency is the fitted concentration of half-maximal effect; % of control where 0% means no effect; nearly all actives have a fitted effect of over 55% in size
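Readout is total intensity of Hoechst-stained nuclei, excited at 405 nm and collected at 500-530 nm. Compound treatment lasted 48 hr at 37 C in 5% CO2 before staining.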
S2 tox: viability counter-screen for ATXN expression inhibitors; S2 cells (HEK-293 line with an ATXN2-luciferase reporter) viability, CellTiter-Fluor protease fluorescence, 24 h; Potency, µM (titrated, usually from 56.7 µM), actives largely listed as cytotoxic; 0.49% of 400,000 active; AID 651635; note: potency is the fitted concentration of half-maximal effect; nearly all actives have a fitted effect of over 40% in size
MCF10A rereplic: inducers of DNA re-replication in MCF 10A breast cells | AID 624296 | Potency, µM (titrated, usually from 46.1 µM), without a hit: top-dose activity, positive = re-replication, actives largely listed as activators | 2.9% of 350,000 active | MCF 10A DNA re-replication, Hoechst nuclear intensity, 48 h; note: potency is the fitted concentration of half-maximal effect; % of control where 0% means no effect; nearly all actives have a fitted effect of over 50% in size
PINK1 modulator: changes PINK1 expression. PINK1 immunofluorescence, high-content cytometry, 24 h. 0.2% of 410,000 active. Potency, µM (titrated, usually from 76.6 µM), for the others: top-dose activation (PINK1 increase), most hits filed as activators; active = well fitted activation curve with a large enough effect; inconclusive = small, poorly fitted or top-dose-only effect; cell line not stated here; note: potency is the fitted concentration of half-maximal effect; % of control where 0% means no effect; nearly all actives have a fitted effect of over 65% in size
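Cells are seeded, rested 12 hours, then given compound at five concentrations or DMSO for 24 hours. After fixation, blocking and antibody staining, PINK1 amount and mitochondrial localization are scored; CCCP serves as control.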
* = called active by the depositor; i = inactive; ? = inconclusive; / = not tested or not shown; ! = a repeat was not active; [ ] = remark or other dose. This is a sample that favours compounds with a hit; in the whole collection about 7.1% have one here. Unless noted, calls come from the whole dose curve; as a rule, active = well fitted curve in the direction sought with a large enough effect; inconclusive = small, poorly fitted or top-dose-only effect, or another doubt; inactive = no such curve, though single readings can be large; an effect the other way counts as inactive or inconclusive.

SMILES | IL-1B inflam inh | ATXN2 expr inh | SW480 rereplic | S2 tox | MCF10A rereplic | PINK1 modulator
COc1ccccc1NC(C)C(=O)c1c(C)[nH]c2ccccc12 (configuration not stated) | / | / | / | / | / | 1%
Cc1ccc(C)c(NC(=O)COC(=O)CC2CC3CCC2C3)c1 (configuration not stated) | 9 | -3% | -15% | i | -1% | 2%
O=C1c2ccc(Cl)cc2S(=O)(=O)c2cccc(C(=O)N3CCC(Cc4ccccc4)CC3)c21 | -99* | ? | ? | / | ? | -1%
CCN(CC)CCCNc1nc(-n2nc(C)cc2C)nc2sc3c(c12)CC(C)(C)OC3 | -57* | 20% | ? | i | 4% | 0%
N#Cc1cc(NC(=O)C(=O)O)c(Cl)c(NC(=O)C(=O)O)c1 | / | 18% | / | i | / | /
COc1ccccc1CNc1ncnc2onc(-c3ccc(F)cc3)c12 | / | 8% | / | i | / | 1%
COc1ccc(C=C2SC(=O)NC2=O)cc1OC | -5 | 36% | -5% | i | 14% | 0%
c1ccc(CN2CCN(c3nc(NCc4ccco4)c4ccccc4n3)CC2)cc1 | -64* | ? | ? | i | ? | 0%
N=c1c(C(=O)NCC2CCCO2)cc2c(=O)n3ccccc3nc2n1C1CCCCC1 (configuration not stated) | -9 | -18% | ? | / | 15µM* | 0%
Cc1ccc2c(c1)c1ccc3c(c1n2C)C(=O)C=CC3=O | -3 | 10µM* | ? | 10µM* | ? | -2%
CC1(C)N=C(N)N=C(N)N1c1ccc(Cl)cc1 | / | / | / | i | / | /
Cc1ccccc1C(C(=O)NC1CCCC1)N(C(=O)Cn1cnc2ccccc21)c1cccc(F)c1 (configuration not stated) | / | -6% | / | / | / | /
Cc1ccc(-n2nc(C)c3c(C(=O)OCC(=O)N(C)C4CCS(=O)(=O)C4)cc(-c4ccccc4)nc32)cc1 (configuration not stated) | -4 | -18%[11.3 µM] | 4% | / | 21µM*! | 7%
O=C(CC1C(=O)NCCN1CC1CCCCC1)NCc1ccc(F)cc1F (configuration not stated) | -66* | -16% | -2% | i | 8% | 0%
COc1cccc(CNC(=O)CCc2c(C)nn(-c3ccc(N4CCOCC4)nn3)c2C)c1 | / | 4% | / | i | / | 1%
O=C(CCl)N=c1sccn1Cc1ccc(Cl)cc1Cl | -97* | -35% | ? | ? | ? | -2%
N#CCCN1CCN(C(=S)c2ccc(-c3ccc(Cl)c(Cl)c3)o2)CC1 | -53* | 13% | 14% | i | ? | 0%
Cc1cc(Nc2ccccc2O)nc(C)n1 | / | 12% | / | i | / | -1%
COC(=O)CS(=O)(=O)c1nnc([C@H](Cc2ccccc2)NC(=O)OC(C)(C)C)o1 | -102* | ? | ? | / | 13µM* | -6%
Cc1cccc(-n2c(C)cc(/C=C3\NC(=O)NC3=O)c2C)c1 | / | 0% | ? | ? | 16µM* | 5%
COc1ccc(-c2oc(NC(=O)CSc3ncn[nH]3)c(C#N)c2-c2ccc(OC)cc2)cc1 | 0 | -29% | 35µM* | i | 14µM* | 9%[38.3 µM]
Cc1ccc(CN2CC(C(=O)Nc3cc(C)ccn3)CC2=O)cc1 (configuration not stated) | -8 | ? | 29µM* | i | 16% | 12%
COc1ccccc1-c1cc(C(F)(F)F)nc(S(=O)(=O)CCCC(=O)Nc2ccccc2F)n1 | / | / | / | / | / | 5%
CCN1CCCC1CNC(=O)c1cnn(-c2nccc(-c3cccs3)n2)c1C(C)C (configuration not stated) | / | / | / | i | / | -1%
COc1ccc(CN2CCc3c(c(=O)n4ncc(C(=O)N5CCN(c6ccccc6F)CC5)c4n3C)C2)cc1 | / | -15% | / | i | / | 0%
SMILES | IL-1B inflam inh | ATXN2 expr inh | SW480 rereplic | S2 tox | MCF10A rereplic | PINK1 modulator
CCCn1c(CCC(=O)Nc2cccc(C)c2C)nc2cccnc21 | / | 6% | / | i | / | 0%
C=CCc1cc(Cl)ccc1OCCOCCNC(C)CC (configuration not stated) | -78* | -9% | ? | i | ? | 1%
COCCNC(=O)c1c(N)n(-c2ccccc2)c2nc3ccccc3nc12 | ? | -22% | 21µM* | / | ? | /
COC(=O)c1cccc(NC(=O)c2ccco2)c1 | -5 | 5% | -1% | i | -1% | -1%
COc1ccccc1NC(=O)c1sc(NC(=O)c2ccco2)c(C#N)c1C | -7 | -5% | ? | i | 16µM* | -6%[38.3 µM]
Cc1[nH]c(=O)c(C(=O)/C=C/c2ccccc2F)c2c1CCCC2 | -97* | 8.9µM* | 4.1µM* | 28µM* | 3.3µM* | -6%[38.3 µM]
Cc1ccccc1C(=O)NC(C)c1nnc2n1CCN(Cc1ccnc3ccccc13)CC2 (configuration not stated) | / | / | / | i | / | 1%
Cc1cc(O)cc(O)c1C=NCc1ccco1 | -10 | ? | 5% | 18µM* | ? | ?
CN1CCN(c2ccc(-c3cccc(NC(=O)COc4ccccc4)c3)nn2)CC1 | -5 | 3% | -8% | i | ? | 2%
Cc1cc(NC(=O)CSc2nc(CCC3CCCC3)nc3ccccc23)no1 | -5 | -11% | 3% | i | -184%[0.0737 µM] | 5%
Cc1ccc(S(=O)(=O)N2C[C@H]3n4c(=O)ccc(=O)n4C[C@H](OC(=O)NCc4ccccc4)[C@@]3(O)C2)cc1 | 0 | 0% | / | ? | / | 9%
Cc1ccc(-c2csc(NC(=O)C3CC(=O)N(c4ccc5c(c4)OCCO5)C3)n2)o1 (configuration not stated) | / | / | / | / | / | 2%
O=C(NNC1=Nc2ccccc2SC1)c1ccc(Cl)cc1 | 57 | 14µM* | 18µM* | ? | ? | 7%
